Screen size: about 320,000 compounds; about 2,100 (0.66%) were called active. Roughly 53% stayed inconclusive and do not appear here. The call rests on the fitted dose curve; in most records, active means well fitted inhibition curve with a large enough effect in the signal ratio, with a control signal flat (not every such curve was filed as active); inconclusive means small, poorly fitted or top-dose-only effect, or effect the other way, or a change in a side signal; inactive means flat fitted curve, though single readings scatter; the % refers to the signal ratio. For the sample, actives were picked, then their nearest neighbours and some compounds at random.
Assay: qHTS Assay for Lipid Storage Modulators in Drosophila S3 Cells;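 on cell number change: cells counted by Cell Tracker Red CMTPX staining in the red channel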; on lipid storage change, negative = inhibition: on the % scale 0 is the no-effect control and ±100 the full control effect
Conditions: BODIPY lipid droplet fluorescence, 18-24 h, cells fed with added oleic acid; cell number change: measured here: cell count max response; series mostly up to 46.1 µM; lipid storage change, negative = inhibition: at the top concentration
Procedure, shortened: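 Laser-scanning cytometry quantifies lipid droplet accumulation (500–530 nm total intensity; droplet/cell object ratio) in oleic acid-fed (400 uM added) Drosophila S3 cells treated with a concentration series. 20 uM Triacsin C defined 100% inhibition.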
Potency means the concentration at half of the fitted maximal effect.

Which “lipid storage change, negative = inhibition” value does the source give for `O=C(O)c1c(Cl)cccc1Cl` here?
The value was 3.03% (inactive).

And the cell number change?
The cell number change was 4.08%.

What does the source list for `Cc1ccc(S(=O)(=O)CNC(=O)c2ccccc2)cc1`?
lipid storage change, negative = inhibition: 22.6% (inactive); cell number change: 10%

What does the source list for `CC(=O)NS(=O)(=O)c1ccc(NC(=O)c2cc(-c3ccc(C)cc3)nc3ccccc23)cc1`?
lipid storage change, negative = inhibition: 0.28% (inactive); cell number change: 13.2%

With `Cn1cccc1C(=O)C(=O)Nc1ccccc1` as the molecule, how does the “lipid storage change, negative = inhibition” value read?
The value was -9.72% (inactive).

What about the cell number change of the same molecule?
Its cell number change is -12.6%.

Which results are given for `CN(C)C(=O)Cn1cc(S(=O)(=O)Cc2ccccc2)c2ccccc21`?
Potency: 0.651 µM (active); cell number change: -2.09%

With `COc1cc(/C=C2/SC(=S)N(CCC(=O)Nc3ccccc3)C2=O)cc(OC)c1OC` as the molecule, how does the Potency read?
The Potency was 1.84 µM (active).

With `CCOc1ccc(CCNC(=O)c2ccccc2OCc2c(C)noc2C)cc1OCC` as the molecule, how does the “lipid storage change, negative = inhibition” value read?
Its value is 5.43% (inactive).

And the cell number change?
Its cell number change is 4.08%.

For `Cc1ccc(NC(=O)CC2Oc3ccc(C)cc3NC2=O)c(C)c1` (configuration not stated), which “lipid storage change, negative = inhibition” value is on record?
The value was -7.11% (inactive).

What about the cell number change of the same molecule?
The cell number change was 7.72%.

Which results are given for `CCOc1ccc(/C=C/C2=Cc3c(sc(NC(=O)CSc4n[nH]c(N)n4)c3C#N)C(C)(C)C2)cc1`?
Potency: 14.6 µM (active); cell number change: -29.6%

What does the source list for `O=C(CNc1cccc(S(=O)(=O)N2CCCCCC2)c1)Nc1cccc([N+](=O)[O-])c1`?
Potency: 20.6 µM (active); cell number change: 20.3%

Which “lipid storage change, negative = inhibition” value does the source give for `Cc1ccc(/C=N/NC(=O)c2ccco2)s1` here?
The value was 17.2% (inactive).

What about the cell number change of the same molecule?
The cell number change was -9.87%.

Which “lipid storage change, negative = inhibition” value does the source give for `COC(=O)C1CCN(C(=O)C23CCC(C)(C(=O)O2)C3(C)C)CC1` (configuration not stated) here?
The value was -21.8% (inactive).

For `COc1ccc(NC(=O)c2ccc(C)cc2)c[n+]1[O-]`, which “lipid storage change, negative = inhibition” value is on record?
Its value is 1.42% (inactive).

What about the cell number change of the same molecule?
Its cell number change is 9.2%.

For `Cc1cc(C)cc(NC(=O)c2ccc([N+](=O)[O-])o2)c1`, which “outcome” value is on record?
Its value is “inactive”.

And the cell number change?
The cell number change was -11.8%.

What does the source list for `CCCSc1nc(C)cc(=O)[nH]1`?
lipid storage change, negative = inhibition: -10.3% (inactive); cell number change: 7.07%

Which Potency does the source give for `COc1ccc(OC)c(N(CC(=O)NCCSC2CCCCC2)S(=O)(=O)c2ccccc2)c1` here?
Its Potency is 14.6 µM (active).

What about the cell number change of the same molecule?
Its cell number change is -18.5%.

Which results are given for `CCCOC(=O)c1ccc(NC(=O)C2C3CCC(C3)C2C(=O)O)cc1` (configuration not stated)?
lipid storage change, negative = inhibition: 13.5% (inactive); cell number change: 2.97%

Which Potency does the source give for `CC(=O)NCCOC(=O)Nc1ccncc1` here?
The Potency was 18.4 µM (active).

What about the cell number change of the same molecule?
Its cell number change is -23.8%.

Which “lipid storage change, negative = inhibition” value does the source give for `COc1ccc(CCNC(=O)CCCN2C(=O)c3ccccc3C2=O)cc1OC` here?
The value was 4.9% (inactive).

What about the cell number change of the same molecule?
The cell number change was 10.1%.

Which “lipid storage change, negative = inhibition” value does the source give for `CCNc1nc(NCC)n2c(SCC(=O)c3ccccc3Cl)nnc2n1` here?
The value was 12.4% (inactive).

For `COC(=O)C(NC(=O)c1ccc(F)cc1)(Nc1ncc(S(=O)(=O)c2ccc([N+](=O)[O-])cc2)s1)C(F)(F)F` (configuration not stated), which “lipid storage change, negative = inhibition” value is on record?
The value was 5.96% (inactive).

What about the cell number change of the same molecule?
The cell number change was 0.5%.

For `CCn1c(CSc2nc3ccccc3s2)nnc1SCC(=O)c1ccc(O)c(O)c1`, which “outcome” value is on record?
The value was “inactive”.

And the cell number change?
Its cell number change is 8.44%.

Which results are given for `COc1ccc(CC2S/C(=N/N=C/c3ccc(O)cc3)NC2=O)cc1` (configuration not stated)?
lipid storage change, negative = inhibition: -8.38% (inactive); cell number change: 8.53%

Which Potency does the source give for `CCC(C)(C)NC(=O)C(c1ccc(F)cc1)N(CCOC)C(=O)CCC(=O)Nc1nccs1` (configuration not stated) here?
The Potency was 14.6 µM (active).

And the cell number change?
The cell number change was 3.04%.

For `O=C(CCCC(=O)c1ccccc1)NCCc1ccccc1F`, which “lipid storage change, negative = inhibition” value is on record?
The value was 2.38% (inactive).

And the cell number change?
Its cell number change is 22%.

For `Nc1ccc(S(=O)(=O)NC2=NCCCCC2)cc1`, which “lipid storage change, negative = inhibition” value is on record?
The value was -2.11% (inactive).

What about the cell number change of the same molecule?
The cell number change was 11.2%.

With `COC(=O)CCC(=O)Nc1ccc(Br)cc1` as the molecule, how does the “lipid storage change, negative = inhibition” value read?
Its value is -11.3% (inactive).

And the cell number change?
The cell number change was -3.41%.

With `COc1ccc(CCNC(=O)C2CC=CCC2C(=O)O)cc1` (configuration not stated) as the molecule, how does the “lipid storage change, negative = inhibition” value read?
Its value is 6.12% (inactive).

What about the cell number change of the same molecule?
Its cell number change is 23.9%.

For `O=C(Nc1nccs1)c1ccc(-c2ccc(Cl)cc2Cl)o1`, which “lipid storage change, negative = inhibition” value is on record?
Its value is -9.27% (inactive).

And the cell number change?
The cell number change was -16.9%.

Which results are given for `COc1ccc(NS(=O)(=O)c2ccc3c(c2)N(C(C)=O)CC(C)S3)c(OC)c1` (configuration not stated)?
outcome: inactive; cell number change: 6.52%

Which “lipid storage change, negative = inhibition” value does the source give for `Cc1ccc([N+](=O)[O-])cc1NC(=O)CCCOc1ccccc1` here?
Its value is 4.91% (inactive).

And the cell number change?
The cell number change was 2.03%.

With `O=C(Nc1nc2ccccc2s1)c1ccc([N+](=O)[O-])o1` as the molecule, how does the “outcome” value read?
The value was “inactive”.

What about the cell number change of the same molecule?
Its cell number change is 24.1%.

Which results are given for `Cc1cccc(C(=O)NCc2nnc(SCC(=O)Nc3nncs3)n2C)c1`?
outcome: inactive; cell number change: -2.14%

With `Cc1cccc(NC(=O)c2ccc3c(=O)n(CC4CCCO4)c(=S)[nH]c3c2)c1` (configuration not stated) as the molecule, how does the Potency read?
The Potency was 2.91 µM (active).

And the cell number change?
Its cell number change is 0.855%.

For `CC(=O)Nc1ccc(OC(=O)c2cc([N+](=O)[O-])ccc2Cl)cc1`, which “lipid storage change, negative = inhibition” value is on record?
Its value is -0.987% (inactive).

Which “lipid storage change, negative = inhibition” value does the source give for `COc1ccc(CNC(=O)CN2C(=O)NC3(CCCCCC3)C2=O)cc1OC` here?
Its value is -22.1% (inactive).

And the cell number change?
Its cell number change is -8.33%.

For `O=C(COc1ccc(S(=O)(=O)N2CCOCC2)cc1)Nc1ccccc1F`, which outcome is on record?
Its outcome is “inactive [at 0.0737 µM]”.

Which Potency does the source give for `Cc1cc(Cl)ccc1NC(=O)CN1CCN(C(=O)c2ccco2)CC1` here?
Its Potency is 4.61 µM (active).

What about the cell number change of the same molecule?
The cell number change was 2.78%.

Which Potency does the source give for `CCOC(=O)Cc1csc(NC(=S)NC(=O)c2ccc(F)cc2)n1` here?
The Potency was 10.3 µM (active).

What about the cell number change of the same molecule?
Its cell number change is -14.9%.

For `CC(=O)c1cccc(NC(=O)N2CCN(S(C)(=O)=O)CC2)c1`, which Potency is on record?
Its Potency is 11.6 µM (active).

With `Cc1ccc(-c2cc(C(F)(F)F)n3ncc(C(=O)NCc4ccco4)c3n2)cc1` as the molecule, how does the “lipid storage change, negative = inhibition” value read?
Its value is -6.97% (inactive).

What about the cell number change of the same molecule?
Its cell number change is -26.7%.

For `O=C(c1ccccn1)N1CCN(c2ccc(C(F)(F)F)cn2)CC1`, which “lipid storage change, negative = inhibition” value is on record?
Its value is 1.09% (inactive).

What about the cell number change of the same molecule?
The cell number change was -1.5%.

Which “outcome” value does the source give for `CC(=O)Nc1ccc(S(=O)(=O)NCCc2ccccc2)cc1` here?
The value was “inactive”.

What about the cell number change of the same molecule?
Its cell number change is -18.3%.

Which “lipid storage change, negative = inhibition” value does the source give for `Cc1cc(NC(=O)c2ccc(S(=O)(=O)N(C)CC3CCCO3)cc2)no1` (configuration not stated) here?
Its value is 0.714% (inactive).

Which “lipid storage change, negative = inhibition” value does the source give for `O=C(COC(=O)c1ccccn1)Nc1ccccc1Cl` here?
Its value is -3.35% (inactive).

And the cell number change?
Its cell number change is -8.3%.

For `CCOc1ccc(NC(=O)NC(C)c2ccc3c(c2)OCO3)cc1` (configuration not stated), which “lipid storage change, negative = inhibition” value is on record?
Its value is 15.4% (inactive).

What about the cell number change of the same molecule?
Its cell number change is -0.862%.

For `Cc1ccc(Cc2cnc(NC(=O)/C(C#N)=C/c3ccc(-c4ccccc4[N+](=O)[O-])o3)s2)cc1`, which “lipid storage change, negative = inhibition” value is on record?
Its value is 11.5% (inactive).

What about the cell number change of the same molecule?
Its cell number change is -16%.

For `CCOc1ccc(S(=O)(=O)N2CCC(C(=O)NCC3CCCO3)CC2)cc1Cl` (configuration not stated), which “outcome” value is on record?
The value was “inactive”.

And the cell number change?
Its cell number change is 20.5%.

For `CCCn1c(-c2cccc([N+](=O)[O-])c2)nc2c1c(=O)[nH]c(=O)n2Cc1ccccc1`, which “lipid storage change, negative = inhibition” value is on record?
The value was 18.3% (inactive).

What about the cell number change of the same molecule?
Its cell number change is 1.66%.

With `COC(=O)c1cn(NC(=O)c2ccncc2)c(=O)c2ccccc12` as the molecule, how does the “lipid storage change, negative = inhibition” value read?
The value was 12.8% (inactive).

And the cell number change?
Its cell number change is -18.7%.

With `CCCCC[C@H](O)/C=C/[C@@H]1[C@@H](C/C=C\CCCC(=O)OC)[C@@H](O)C[C@H]1O` as the molecule, how does the “lipid storage change, negative = inhibition” value read?
Its value is 1.11% (inactive).

And the cell number change?
The cell number change was 2.9%.

Which “lipid storage change, negative = inhibition” value does the source give for `CCCCOC(=O)c1ccc(NC(=O)C(CCS(C)(=O)=O)NC(C)=O)cc1` (configuration not stated) here?
The value was -3.02% (inactive).

And the cell number change?
Its cell number change is 13%.

Which “lipid storage change, negative = inhibition” value does the source give for `Cc1cc(C)cc(N2CC(C(=O)Nc3cc(C)on3)CC2=O)c1` (configuration not stated) here?
Its value is -6.62% (inactive).

And the cell number change?
The cell number change was -8.97%.

What does the source list for `CCN1CCN(Cc2ccc(NC(=O)c3ccc(C)c(NC(=O)N4CCNC4=O)c3)cc2C(F)(F)F)CC1`?
outcome: inactive; cell number change: 25.7%

With `O=C(Nc1ccccc1)c1ccc(NCCc2ccccc2)c([N+](=O)[O-])c1` as the molecule, how does the “outcome” value read?
Its value is “inactive”.

And the cell number change?
Its cell number change is -13.2%.

Which “outcome” value does the source give for `O=C(Nc1nnc(Cc2ccc(F)cc2)s1)Nc1ccccc1F` here?
Its value is “inactive”.

What about the cell number change of the same molecule?
The cell number change was -6.61%.

With `CCOc1ccc(CCNC(=O)C2CCCN(S(=O)(=O)N3CCOCC3)C2)cc1OCC` (configuration not stated) as the molecule, how does the “lipid storage change, negative = inhibition” value read?
The value was -4.66% (inactive).

And the cell number change?
The cell number change was 0.288%.

With `O=C(CSc1nc2c(c(=O)n1-c1ccc(F)cc1)SCC2)N1CCCC1` as the molecule, how does the “lipid storage change, negative = inhibition” value read?
The value was -0.194% (inactive).

What about the cell number change of the same molecule?
Its cell number change is -5.69%.

Which results are given for `O=C(CN1CCN(S(=O)(=O)c2ccccc2)CC1)NC1CC1`?
lipid storage change, negative = inhibition: -13% (inactive); cell number change: -0.697%

Which “lipid storage change, negative = inhibition” value does the source give for `CCOC(=O)C1CCN(C(=O)CCNC(=O)Cn2ccc3ccccc3c2=O)CC1` here?
The value was 5.32% (inactive).

What about the cell number change of the same molecule?
The cell number change was 0.532%.

With `O=C1CCCN1CCC12CC3CC(CC(C3)C1)C2` as the molecule, how does the “lipid storage change, negative = inhibition” value read?
The value was 6.49% (inactive).

What about the cell number change of the same molecule?
The cell number change was -8.85%.

Which “outcome” value does the source give for `Cc1cc(OCC(=O)NNC(=S)NCC2CCCO2)cc(C)c1Cl` (configuration not stated) here?
Its value is “inactive”.

What about the cell number change of the same molecule?
The cell number change was -9.63%.

— PubChem BioAssay AID2685 (National Center for Advancing Translational Sciences (NCATS), 2010)
